This is an account of results in PubChem BioAssay AID841 (Emory University Molecular Libraries Screening Center, 2007).

About 2,100 (1.5%) of roughly 140,000 compounds were called active. No stated cut-off is given here; in the data, active means protection mostly above about 24% (no sharp cut-off); inactive means mostly below about 26%. The list comes from a sample in which actives are over-represented; it also holds similar structures and randomly drawn compounds.

This assay in a line: compounds protecting cells from measles virus cytopathic effect, primary screen, measles RdRp inhibitor project, single point, MLSMR library, absorbance (AID 841). As to conditions: Measles virus-infected cells, CPE protection, at 4 µM, stronger effect = higher value. (In general: Damage to the host cells serves as the signal in cytopathic effect assays.)
As for `COc1c(O)ccc2c1-c1c3c(cc4c1C(C2)N(C)CC4)OCO3` (stereo not given), the protection (pct of control) was 6.07% (inactive).

`Cc1cccc(-n2c(O)c(/C=N/N3CCOCC3)c(=O)[nH]c2=S)c1`: the protection (pct of control) is 1.74% (inactive).

`CC(C(=O)Nc1ccc(Cl)cc1Cl)N1CC=C(c2ccccc2)CC1` (stereo not given): the protection (pct of control) is 9.49% (inactive).

With `COc1ccc(C2N3CC(C)(C)CN23)cc1` (stereo not given), the protection (pct of control) is 8.77% (inactive).

For `O=c1[nH]c(=S)n(C2CC2)c(O)c1/C=N/N1CCOCC1`, the protection (pct of control) is 5.81% (inactive).

As to `COC(=O)C(O)(c1ccc(NC(=O)c2ccco2)c(OC)c1)C(F)(F)F` (stereo not given), the protection (pct of control) is 3.68% (inactive).

On to `Cc1ccnc(-n2c(C)cc(/C=C3\C(=O)NC(=S)N(C)C3=O)c2C)c1`, for which the protection (pct of control) is 5.91% (inactive).

As to `CN(C)C(=O)Oc1ccc(OCc2cccc[n+]2C)cc1`, the protection (pct of control) was 6.21% (inactive).

As to `C=CCN1C(=O)C2(C(C(=O)OCC)=C(N)Oc3c2c(=O)oc2ccccc32)c2ccccc21` (stereo not given), the protection (pct of control) was 81% (active).

For `CCOC(=O)C(O)(c1ccc(N=Cc2ccccc2O)c(C)c1)C(F)(F)F` (stereo not given), the protection (pct of control) was 5.53% (inactive).

As to `Cc1nc2ccccn2c1P(=S)(N1CCCCC1)N1CCCCC1`, the protection (pct of control) was 4.18% (inactive).

For `CCOC(=O)C(O)(c1ccc(NC(=O)c2ccco2)c(OC)c1)C(F)(F)F` (stereo not given), the protection (pct of control) was 39.8% (active).

Regarding `CCOC(=O)C(O)(c1ccc(N)c(OC)c1)C(F)(F)F` (stereo not given), the protection (pct of control) is 3.68% (inactive).

As for `CN(C)c1ccc(/C=C2\CC3C4CC=C5CC(O)CCC5(C)C4CCC3(C)C2=O)cc1` (stereo not given), the protection (pct of control) is 2.96% (inactive).

For `CNC(=O)N(C)c1nnc(C(C)(C)C)s1`, the protection (pct of control) was 54.7% (active).

Take `CN1CCN(c2cc(N3CCNCC3)ccc2[N+](=O)[O-])CC1`: the protection (pct of control) is 21.6% (inactive).

`CC(C)N(CC#CCC1(O)c2ccccc2-c2ccccc21)C(C)C`: the protection (pct of control) was 14.5% (inactive).

Consider `Cc1ccc(N2C(=O)NC(=O)C(CCc3ccncc3)(Cc3cccc(Cl)c3Cl)C2=O)cc1` (stereo not given), for which the protection (pct of control) is 7.36% (inactive).

For `Cn1c(C(=O)N2CCC(C(=O)N3CCC4(CC3)OCCO4)CC2)cc2sccc21`, the protection (pct of control) is 8.88% (inactive).

As to `CC(=O)Nc1ccccc1C(=O)OCC(=O)c1cccc2ccccc12`, the protection (pct of control) was 26.2% (inactive).

With `c1ccc2sc(C3CCCNC3)nc2c1` (stereo not given), the protection (pct of control) is 54.6% (active).

Regarding `O=C1NC(=O)C(CCc2ccccn2)(Cc2cccc(Cl)c2Cl)C(=O)N1c1ccc(Br)cc1` (stereo not given), the protection (pct of control) was 10.4% (inactive).

As to `O=C(C1CC(=O)N(C2CCCC2)C1)N1CCC2(CC1)OCCO2` (stereo not given), the protection (pct of control) is 38.9% (active).

As to `CCOC(=O)CC1=C(C(=O)OCC)C2(C(=O)N1)C(C(=O)OC)=C(N)Oc1ccccc12` (stereo not given), the protection (pct of control) is 9.79% (inactive).

With `Cc1cccc(OP(=O)(Oc2cccc(C)c2)OC(c2ccccc2)C(F)(F)F)c1` (stereo not given), the protection (pct of control) is 1.45% (inactive).

As for `CC(=O)N(C1=NCCCS1)c1ccccc1F`, the protection (pct of control) is 62.1% (active).

`CCN(N=Nc1nonc1OC)c1nonc1OC`: the protection (pct of control) was 5.4% (inactive).

Consider `Cc1nn(Cc2ccccc2Cl)c(Cl)c1C(=O)OC(C(=O)NC(N)=O)C(C)C` (stereo not given), for which the protection (pct of control) is 14% (inactive).

`COC(=O)CN1C(=O)C2(C(C(=O)OC)=C(N)Oc3ccccc32)C2=C1CC(C)(C)CC2=O` (stereo not given): the protection (pct of control) was 2.86% (inactive).

Turning to `CCC(=O)CC(c1ccc([N+](=O)[O-])cc1)c1c(O)c2ccccc2oc1=O` (stereo not given), the protection (pct of control) is 15.5% (inactive).
